The record followed here is PMC7862700, “An all-to-all approach to the identification of sequence-specific readers for epigenetic DNA modifications on cytosine”.

ETV5, sequence (P41161 whole entry): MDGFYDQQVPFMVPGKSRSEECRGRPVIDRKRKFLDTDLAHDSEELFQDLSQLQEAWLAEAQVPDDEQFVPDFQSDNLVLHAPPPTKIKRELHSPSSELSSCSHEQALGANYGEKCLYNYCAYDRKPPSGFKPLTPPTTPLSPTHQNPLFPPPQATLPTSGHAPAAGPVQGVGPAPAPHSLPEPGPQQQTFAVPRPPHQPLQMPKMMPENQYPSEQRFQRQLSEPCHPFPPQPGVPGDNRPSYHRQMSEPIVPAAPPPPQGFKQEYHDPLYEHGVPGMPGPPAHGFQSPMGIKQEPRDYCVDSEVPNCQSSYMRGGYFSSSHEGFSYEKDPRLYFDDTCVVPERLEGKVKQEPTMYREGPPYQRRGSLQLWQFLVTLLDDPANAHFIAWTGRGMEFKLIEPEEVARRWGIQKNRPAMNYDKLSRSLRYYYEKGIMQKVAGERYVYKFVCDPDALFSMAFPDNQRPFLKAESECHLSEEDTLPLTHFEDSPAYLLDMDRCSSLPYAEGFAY

The first assay concerns the target T1, FEV (Homo sapiens, UniProt Q99581 1-238).
T1 sequence: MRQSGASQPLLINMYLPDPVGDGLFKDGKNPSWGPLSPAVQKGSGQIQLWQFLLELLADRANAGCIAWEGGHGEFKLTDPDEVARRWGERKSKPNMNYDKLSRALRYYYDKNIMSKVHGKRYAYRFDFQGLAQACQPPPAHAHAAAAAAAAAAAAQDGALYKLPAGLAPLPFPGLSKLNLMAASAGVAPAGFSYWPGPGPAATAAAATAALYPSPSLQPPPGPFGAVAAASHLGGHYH
Kind of assay: DAPPL (digital affinity profiling via proximity ligation, sequencing); 10 mM Tris-HCl pH 7.5, 50 mM NaCl, 1 mM DTT, 4% glycerol, room temperature, 30 min; GST-TFs on glutathione beads, 16-mer random dsDNA library, 0.1% formaldehyde crosslink after washing; high values mean tight binding. The settings on record: protein: recombinant; tags: N-terminal GST; dsDNA, one strand shown. The method in brief:
(§1)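 After expression in yeast as GST fusions, human transcription factors were bound to glutathione beads, DNA-barcoded and mixed with a tag-only sample. The pools were incubated with 200 nmole of a 16-mer random double-stranded DNA library in Tris/NaCl/DTT/glycerol buffer (30 min, room temperature), washed and crosslinked with 0.1% formaldehyde. Proximity ligation with BsaI/T4 ligase ran for 1 h at 37 °C, before PCR amplification and sequencing on an Illumina NextSeq500. Binding signal is a hexamer's read frequency for a factor divided by its frequency for the tag-only sample.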
Consider CGGATG, for which the binding signal was 2.16 fold enrichment (6-mer frequency, TF over GST control).
CCATAC: the binding signal is 1.16 fold enrichment (6-mer frequency, TF over GST control).
Regarding AACAGG, the binding signal was 1.16 fold enrichment (6-mer frequency, TF over GST control).
On the same count and under the same terms, to GTAACA belongs 1.14 fold enrichment (6-mer frequency, TF over GST control).
For GCGCCT, the binding signal was 1.13 fold enrichment (6-mer frequency, TF over GST control).
Still for that read-out and setting: to TGTCCG belongs 1.61 fold enrichment (6-mer frequency, TF over GST control); to GCACAT, 1.23 fold enrichment (6-mer frequency, TF over GST control); to CGGCAT, 1.09 fold enrichment (6-mer frequency, TF over GST control).
Take CACTCA: the binding signal was 1.16 fold enrichment (6-mer frequency, TF over GST control).
With GTATGC, the binding signal is 1.15 fold enrichment (6-mer frequency, TF over GST control).
With CACAAT, the binding signal is 1.06 fold enrichment (6-mer frequency, TF over GST control).
In the case of CGACCG, the binding signal was 1.6 fold enrichment (6-mer frequency, TF over GST control).
CCGCCC: the binding signal was 1.38 fold enrichment (6-mer frequency, TF over GST control).
As to GATGTC, the binding signal is 1.59 fold enrichment (6-mer frequency, TF over GST control).
Turning to CCACCC, the binding signal was 1.17 fold enrichment (6-mer frequency, TF over GST control).
TTGGCC: the binding signal is 1.14 fold enrichment (6-mer frequency, TF over GST control).
GTACCT: the binding signal is 1.14 fold enrichment (6-mer frequency, TF over GST control).
Still for that read-out and setting: for GATGCG the value was 1.15 fold enrichment (6-mer frequency, TF over GST control); for CATGGT, 1.08 fold enrichment (6-mer frequency, TF over GST control).
As to CGCCGC, the binding signal is 1.24 fold enrichment (6-mer frequency, TF over GST control).
CTGTCA: the binding signal was 1.03 fold enrichment (6-mer frequency, TF over GST control).
As to GCCGAC, the binding signal was 1.14 fold enrichment (6-mer frequency, TF over GST control).
Regarding GCACAA, the binding signal was 1.1 fold enrichment (6-mer frequency, TF over GST control).
Same read-out and setting: for ACATGT the value was 1.03 fold enrichment (6-mer frequency, TF over GST control).
As to CTGGTC, the binding signal is 1.11 fold enrichment (6-mer frequency, TF over GST control).
Turning to CCAAAC, the binding signal was 1.08 fold enrichment (6-mer frequency, TF over GST control).
On to ACAGGA, for which the binding signal was 1.18 fold enrichment (6-mer frequency, TF over GST control).
AGTGGC: the binding signal was 1.43 fold enrichment (6-mer frequency, TF over GST control).
In the case of ACAAAC, the binding signal is 1.15 fold enrichment (6-mer frequency, TF over GST control).
Same read-out and setting: for CACACG the value was 1.14 fold enrichment (6-mer frequency, TF over GST control); for CCCATC, 1.06 fold enrichment (6-mer frequency, TF over GST control); for CCGGTT, 2.7 fold enrichment (6-mer frequency, TF over GST control).
As for CAAATG, the binding signal was 1.11 fold enrichment (6-mer frequency, TF over GST control).
Same read-out and setting: to CCGGTA belongs 1.81 fold enrichment (6-mer frequency, TF over GST control); to CATCAC, 1.16 fold enrichment (6-mer frequency, TF over GST control); to CTGTGC, 1.03 fold enrichment (6-mer frequency, TF over GST control).
Take GAAGCG: the binding signal was 1.37 fold enrichment (6-mer frequency, TF over GST control).
The same measure, in the same setting: for CAATGC the value was 1.16 fold enrichment (6-mer frequency, TF over GST control); for GTCACA, 1.11 fold enrichment (6-mer frequency, TF over GST control).

The next assay addresses ETV5 (Homo sapiens, UniProt P41161 1-510). Described as above. The settings on record: protein: recombinant; tags: N-terminal GST; dsDNA, one strand shown. The method in brief:
as §1
With CGGATG, the binding signal was 1.71 fold enrichment (6-mer frequency, TF over GST control).
Regarding CCATAC, the binding signal is 1.16 fold enrichment (6-mer frequency, TF over GST control).
Still for that read-out and setting: to AACAGG belongs 1.27 fold enrichment (6-mer frequency, TF over GST control).
Consider GTAACA, for which the binding signal is 1.08 fold enrichment (6-mer frequency, TF over GST control).
As to GCGCCT, the binding signal was 1.07 fold enrichment (6-mer frequency, TF over GST control).
The same measure, in the same setting: to TGTCCG belongs 1.61 fold enrichment (6-mer frequency, TF over GST control); to GCACAT, 1.2 fold enrichment (6-mer frequency, TF over GST control).
For CGGCAT, the binding signal is 1.13 fold enrichment (6-mer frequency, TF over GST control).
As for CACTCA, the binding signal was 1.09 fold enrichment (6-mer frequency, TF over GST control).
As to GTATGC, the binding signal was 1.17 fold enrichment (6-mer frequency, TF over GST control).
As for CACAAT, the binding signal was 1.1 fold enrichment (6-mer frequency, TF over GST control).
On to CGACCG, for which the binding signal is 1.19 fold enrichment (6-mer frequency, TF over GST control).
Turning to CCGCCC, the binding signal is 1.34 fold enrichment (6-mer frequency, TF over GST control).
For GATGTC, the binding signal was 1.37 fold enrichment (6-mer frequency, TF over GST control).
For the sequence CCACCC, the binding signal was 1.25 fold enrichment (6-mer frequency, TF over GST control).
On to TTGGCC, for which the binding signal was 1.12 fold enrichment (6-mer frequency, TF over GST control).
Regarding GTACCT, the binding signal was 1.26 fold enrichment (6-mer frequency, TF over GST control).
As for GATGCG, the binding signal is 1.14 fold enrichment (6-mer frequency, TF over GST control).
The same measure, in the same setting: for CATGGT the value was 1.24 fold enrichment (6-mer frequency, TF over GST control); for CGCCGC, 1.13 fold enrichment (6-mer frequency, TF over GST control); for CTGTCA, 1.06 fold enrichment (6-mer frequency, TF over GST control).
The same measure, in the same setting: for GCCGAC the value was 1.02 fold enrichment (6-mer frequency, TF over GST control); for GCACAA, 1.07 fold enrichment (6-mer frequency, TF over GST control).
ACATGT: the binding signal is 1.16 fold enrichment (6-mer frequency, TF over GST control).
On to CTGGTC, for which the binding signal is 1.22 fold enrichment (6-mer frequency, TF over GST control).
For CCAAAC, the binding signal is 1.07 fold enrichment (6-mer frequency, TF over GST control).
ACAGGA: the binding signal is 1.19 fold enrichment (6-mer frequency, TF over GST control).
With AGTGGC, the binding signal was 1.24 fold enrichment (6-mer frequency, TF over GST control).
Still for that read-out and setting: for ACAAAC the value was 1.08 fold enrichment (6-mer frequency, TF over GST control).
Regarding CACACG, the binding signal was 1.11 fold enrichment (6-mer frequency, TF over GST control).
On the same count and under the same terms, to CCCATC belongs 1.16 fold enrichment (6-mer frequency, TF over GST control); to CCGGTT, 2.15 fold enrichment (6-mer frequency, TF over GST control).
Still for that read-out and setting: for CAAATG the value was 1.09 fold enrichment (6-mer frequency, TF over GST control); for CCGGTA, 1.59 fold enrichment (6-mer frequency, TF over GST control).
The same measure, in the same setting: for CATCAC the value was 1.13 fold enrichment (6-mer frequency, TF over GST control).
Turning to CTGTGC, the binding signal was 1.17 fold enrichment (6-mer frequency, TF over GST control).
For GAAGCG, the binding signal was 1.33 fold enrichment (6-mer frequency, TF over GST control).
In the case of CAATGC, the binding signal is 1.22 fold enrichment (6-mer frequency, TF over GST control).
GTCACA: the binding signal was 1.1 fold enrichment (6-mer frequency, TF over GST control).

A further assay concerns the target T2, SPIC (Homo sapiens, UniProt Q8N5J4 1-248).
T2 sequence: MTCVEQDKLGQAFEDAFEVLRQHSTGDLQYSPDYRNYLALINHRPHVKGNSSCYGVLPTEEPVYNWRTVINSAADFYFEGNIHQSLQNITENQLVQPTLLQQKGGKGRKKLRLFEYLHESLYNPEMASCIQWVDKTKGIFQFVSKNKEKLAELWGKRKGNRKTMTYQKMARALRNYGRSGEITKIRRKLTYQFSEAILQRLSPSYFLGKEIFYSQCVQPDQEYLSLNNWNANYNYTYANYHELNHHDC
The description is as above. As to conditions: protein: recombinant; tags: N-terminal GST; dsDNA, one strand shown. In outline: as §1
CGGATG: the binding signal is 1.48 fold enrichment (6-mer frequency, TF over GST control).
As for CCATAC, the binding signal is 1.13 fold enrichment (6-mer frequency, TF over GST control).
On the same count and under the same terms, to AACAGG belongs 1.15 fold enrichment (6-mer frequency, TF over GST control); to GTAACA, 1.12 fold enrichment (6-mer frequency, TF over GST control).
As for GCGCCT, the binding signal is 1 fold enrichment (6-mer frequency, TF over GST control).
On to TGTCCG, for which the binding signal is 1.36 fold enrichment (6-mer frequency, TF over GST control).
Same read-out and setting: for GCACAT the value was 1.14 fold enrichment (6-mer frequency, TF over GST control).
Same read-out and setting: for CGGCAT the value was 1.18 fold enrichment (6-mer frequency, TF over GST control); for CACTCA, 1.3 fold enrichment (6-mer frequency, TF over GST control).
For GTATGC, the binding signal is 1.14 fold enrichment (6-mer frequency, TF over GST control).
Take CACAAT: the binding signal is 1.13 fold enrichment (6-mer frequency, TF over GST control).
Take CGACCG: the binding signal was 1.09 fold enrichment (6-mer frequency, TF over GST control).
With CCGCCC, the binding signal was 1.33 fold enrichment (6-mer frequency, TF over GST control).
On the same count and under the same terms, to GATGTC belongs 1.23 fold enrichment (6-mer frequency, TF over GST control); to CCACCC, 1.21 fold enrichment (6-mer frequency, TF over GST control); to TTGGCC, 1.06 fold enrichment (6-mer frequency, TF over GST control).
For GTACCT, the binding signal is 1.44 fold enrichment (6-mer frequency, TF over GST control).
For the sequence GATGCG, the binding signal is 1.24 fold enrichment (6-mer frequency, TF over GST control).
Turning to CATGGT, the binding signal is 1.39 fold enrichment (6-mer frequency, TF over GST control).
On the same count and under the same terms, to CGCCGC belongs 1.22 fold enrichment (6-mer frequency, TF over GST control); to CTGTCA, 1.27 fold enrichment (6-mer frequency, TF over GST control).
In the case of GCCGAC, the binding signal is 1.34 fold enrichment (6-mer frequency, TF over GST control).
Still for that read-out and setting: for GCACAA the value was 1.09 fold enrichment (6-mer frequency, TF over GST control); for ACATGT, 1.13 fold enrichment (6-mer frequency, TF over GST control); for CTGGTC, 1.2 fold enrichment (6-mer frequency, TF over GST control).
Turning to CCAAAC, the binding signal is 1.16 fold enrichment (6-mer frequency, TF over GST control).
Still for that read-out and setting: to ACAGGA belongs 1.07 fold enrichment (6-mer frequency, TF over GST control).
Turning to AGTGGC, the binding signal is 1.16 fold enrichment (6-mer frequency, TF over GST control).
Turning to ACAAAC, the binding signal is 1.11 fold enrichment (6-mer frequency, TF over GST control).
Still for that read-out and setting: to CACACG belongs 1.15 fold enrichment (6-mer frequency, TF over GST control).
Turning to CCCATC, the binding signal is 1.27 fold enrichment (6-mer frequency, TF over GST control).
On to CCGGTT, for which the binding signal is 1.68 fold enrichment (6-mer frequency, TF over GST control).
With CAAATG, the binding signal was 1.01 fold enrichment (6-mer frequency, TF over GST control).
Regarding CCGGTA, the binding signal is 1.69 fold enrichment (6-mer frequency, TF over GST control).
Take CATCAC: the binding signal was 1.26 fold enrichment (6-mer frequency, TF over GST control).
On to CTGTGC, for which the binding signal is 1.27 fold enrichment (6-mer frequency, TF over GST control).
Still for that read-out and setting: to GAAGCG belongs 1.27 fold enrichment (6-mer frequency, TF over GST control); to CAATGC, 1.12 fold enrichment (6-mer frequency, TF over GST control).
GTCACA: the binding signal was 1.04 fold enrichment (6-mer frequency, TF over GST control).
